Source: PubChem BioAssay (Tox21)
“And” between values parts separate entries of the source, which are not always exact repeats. Equal values may be shown once. Records with an inconclusive call do not appear. The source made the active and inactive calls. Unless noted, the call rests on the fitted dose curve; in most records, active means well fitted curve in the direction sought with a large enough effect in the repeat runs; inconclusive means weak or mixed curves; inactive means no such curve, though single readings can be large; an effect the other way counts as inactive or inconclusive.

Key:
[1] = qHTS assay to identify small molecule agonists of the NFkB signaling pathway - cell viability counter screen (AID 1159515; calls by dose curve; further: nearly all actives have a fitted effect of over 55% in size; further: potency means the concentration at half of the fitted maximal effect)
Outline: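 Cells are seeded (2,000 NFkB-bla ME-180 per well), rested overnight, and dosed with DMSO-dissolved compounds for 5 hr at 37 C. Viability is then read by CellTiter-Glo luminescence after 30 min at room temperature.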

[2] = qHTS assay to identify small molecule agonists of the endoplasmic reticulum stress response signaling pathway (AID 1159516; active means well fitted activation curve with a large enough effect in the signal ratio in the repeat runs, not every such curve was filed as active; the % refers to the signal ratio)
Outline: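 Cells are seeded at 1,500 per well and incubated overnight. Compounds in DMSO are added for 5 hr at 37 C, then beta-lactamase FRET substrate for 2 hr at room temperature, and fluorescence at 460 and 530 nm is measured.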

[3] = qHTS assay to identify small molecule antagonists of the retinoid-related orphan receptor gamma (ROR-gamma) signaling pathway - cell viability counter screen (AID 1159520); further: nearly all actives have a fitted effect of over 50% in size; further: potency means the concentration at half of the fitted maximal effect
Outline: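 Tet-on ROR gamma CHO cells were given compounds for 2 hr, then doxycycline hyclate at 1 uM final, and incubated 16 hr at 37 C. Viability was measured as ATP content by CellTiter-Glo luminescence.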

[4] = qHTS assay to identify small molecule agonists of the AP-1 signaling pathway - cell viability counter screen (AID 1159525; calls by dose curve; further: nearly all actives have a fitted effect of over 55% in size; further: potency means the concentration at half of the fitted maximal effect)
Outline: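 Same-well cytotoxicity counter screen of the Tox21 10K library in ME-180 cells. The readout is ATP-dependent luminescence after 5 h compound treatment. Data are normalised to DMSO and tetra n-octyl ammonium bromide controls.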

[5] = qHTS assay to identify small molecule agonists of the AP-1 signaling pathway (AID 1159526; calls by dose curve)
[6] = qHTS assay to identify small molecule agonists of the RXR signaling pathway - cell viability counter screen (AID 1159529); further: nearly all actives have a fitted effect of over 50% in size; further: potency means the concentration at half of the fitted maximal effect
Outline: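 Luminescence from CellTiter-Glo (30 min, RT) measured viability in the same wells as the beta-lactamase reporter readout. Cells: GeneBLAzer RXR-alpha HEK 293T, 2% charcoal-stripped FBS. Compound exposure 16 hr, 37 C.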

[7] = qHTS assay to identify small molecule antagonists of the retinoid acid receptor (RAR) signaling pathway - cell viability counter screen (AID 1159551); further: nearly all actives have a fitted effect of over 35% in size; further: potency means the concentration at half of the fitted maximal effect
Outline: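 Cells (C3RL4) are plated, incubated overnight, dosed with compound in DMSO, then given retinol at 1 uM final. After 6 h at 37 C, CellTiter-Glo is added and luminescence read following 30 min at room temperature.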

[8] = qHTS assay to identify small molecule agonists of the retinoic acid receptor (RAR) signaling pathway (AID 1159553); further: potency means the concentration at half of the fitted maximal effect
Outline: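 Seed C3RL4 reporter cells at 1,000 per well and incubate overnight at 37 C. Add compounds in DMSO, incubate 6 hr. Add luciferase reagent, wait 30 min at room temperature, read luminescence.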

[9] = qHTS assay to identify small molecule antagonists of the estrogen related receptor (ERR) signaling pathway - cell viability counter screen (AID 1224818); further: series mostly up to about 46 µM
Outline: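 ERR cells, 2,000/well; 6 h settle at 37 C/5% CO2; compound pin transfer (DMSO); 17.5 h at 37 C; CellTiter-Fluor, 30 min, fluorescence read.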

[10] = qHTS assay to identify small molecule antagonists of the estrogen related receptor signaling pathway with the pleiotropic PPARgamma coactivator (PGC) cell viability counter screen (AID 1224822; further: potency means the concentration at half of the fitted maximal effect;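 further: viability read after 17.5 h compound exposure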)
Outline: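 Multiplexed viability counter screen run in PGC/ERR cells treated with compounds for 17.5 h at 37 C; live-cell protease signal measured by CellTiter-Fluor fluorescence.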

[11] = qHTS assay to identify small molecule antagonists of the estrogen related receptor (ERR) signaling pathway from Tox21 library - cell viability counter screen (AID 1224834); further: nearly all actives have a fitted effect of over 30% in size; further: potency means the concentration at half of the fitted maximal effect
Outline: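 ERR cells, 2,000/well; 6 h settle at 37 C/5% CO2; pin-tool compound transfer in DMSO; 17.5 h at 37 C; CellTiter-Fluor, 30 min; fluorescence intensity.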

[12] = molecular target: Nuclear receptor ROR-gamma (Homo sapiens) (UniProt P51449); assay: qHTS assay to identify small molecule antagonists of the retinoid-related orphan receptor gamma (ROR-gamma) signaling pathway (AID 1159521; further: nearly all actives have a fitted effect of over 50% in size; further: potency means the concentration at half of the fitted maximal effect)
Outline: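 Luminescence readout (ONE-Glo, 30 min RT) after 16 h doxycycline induction; loss of signal scored as antagonism. CHO cells with TET-inducible RORγ and RORE-LUC reporter; compounds added 2 h before 1 uM final doxycycline.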

[13] = molecular target: Retinoic acid receptor RXR-alpha (Homo sapiens) (UniProt P19793); assay: qHTS assay to identify small molecule agonists of the RXR signaling pathway (AID 1159527; calls by dose curve; further: nearly all actives have a fitted effect of over 35% in size)
Sequence of Retinoic acid receptor RXR-alpha (Homo sapiens) (P19793 whole entry, looked up): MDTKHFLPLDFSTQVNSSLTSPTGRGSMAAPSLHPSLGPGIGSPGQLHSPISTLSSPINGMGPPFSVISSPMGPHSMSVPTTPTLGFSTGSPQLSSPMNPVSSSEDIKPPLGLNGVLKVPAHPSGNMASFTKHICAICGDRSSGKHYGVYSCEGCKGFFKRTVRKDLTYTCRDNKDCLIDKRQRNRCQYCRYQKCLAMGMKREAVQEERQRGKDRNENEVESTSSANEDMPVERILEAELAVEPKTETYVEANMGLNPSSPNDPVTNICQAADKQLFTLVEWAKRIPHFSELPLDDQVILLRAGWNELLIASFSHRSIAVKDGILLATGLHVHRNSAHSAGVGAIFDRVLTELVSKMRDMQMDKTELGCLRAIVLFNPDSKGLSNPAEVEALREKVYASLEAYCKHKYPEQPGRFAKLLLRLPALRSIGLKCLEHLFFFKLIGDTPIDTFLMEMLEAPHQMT
Outline: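 Agonist mode; 9-cis retinoic acid positive control. HEK 293T UAS-bla reporter cells, 2% charcoal-stripped FBS, 16 hr compound exposure at 37 C/5% CO2. LiveBLAzer B/G FRET substrate 2 hr RT; ex 405, em 460/530 nm.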

[14] = qHTS assay to identify small molecule antagonists of the retinoic acid receptor (RAR) signaling pathway (AID 1159552; further: nearly all actives have a fitted effect of over 50% in size; further: potency means the concentration at half of the fitted maximal effect)
Outline: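 Luminescence from a RARE luciferase reporter in C3RL4 cells served as read-out. Cells received compounds together with 1 uM final retinol and incubated 6 hr at 37 C before detection reagent was added for 30 min at room temperature.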

[15] = qHTS assay to identify small molecule antagonists of the vitamin D receptor (VDR) signaling pathway - cell viability counter screen (AID 743225); further: nearly all actives have a fitted effect of over 50% in size; further: potency means the concentration at half of the fitted maximal effect
Outline: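 Viability counter screen run in the same wells as the beta-lactamase reporter assay: HEK 293T VDR-UAS-bla cells, 16 h compound exposure at 37C with 3 nM (final) 1-alpha,25-dihydroxyvitamin D3. CellTiter-Glo luminescence, 30 min, room temperature.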

[16] = qHTS assay to identify small molecule agonists of the endoplasmic reticulum stress response signaling pathway - cell viability counter screen (AID 1159517; calls by dose curve; further: nearly all actives have a fitted effect of over 50% in size; further: potency means the concentration at half of the fitted maximal effect)
Outline: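 Steps: seed 1,500 ESRE-bla HeLa cells per well; incubate overnight at 37 C, 5% CO2; add compounds in DMSO for 5 hr; run FRET substrate 2 hr RT; add CellTiter-Glo, wait 30 min, read luminescence.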

[17] = qHTS assay to identify small molecule antagonists of the estrogen related receptor (ERR) signaling pathway (AID 1224819)
Outline: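 qHTS in ERR cells, 2,000/well, 1536 format. Cpd (DMSO) added after 6 h settle, 18 h 37 C. One-Glo luminescence, 30 min RT.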

[18] = qHTS assay to identify small molecule agonists of the estrogen related receptor (ERR) signaling pathway (AID 1224820)
Outline: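 Luminescence readout (One-Glo, 30 min RT) from NTP-supplied ERR cell line exposed to compounds for 18 h at 37 C. Cells seeded 2,000 per well and pre-incubated 6 h before pin-tool compound transfer.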

[19] = test system: estrogen-related receptor alpha (ERRalpha) with PGC-1alpha coactivator, human; assay: qHTS assay to identify small molecule antagonists of the estrogen related receptor signaling pathway with the pleiotropic PPARgamma coactivator (PGC) (AID 1224821; calls by dose curve)
Outline: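 PGC/ERR reporter cells; 6 h pre-incubation 37 C/5% CO2; pin-tool compound in DMSO, 18 h 37 C; One-Glo added, 30 min RT; luminescence read. qHTS antagonist mode.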

[20] = qHTS assay to identify small molecule agonists of the estrogen related receptor signaling pathway with the pleiotropic PPARgamma coactivator (PGC) (AID 1224823)
Outline: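 Luminescence readout (One-Glo, 30 min RT) from PGC/ERR cell line treated 18 h at 37 C with pin-tool-delivered DMSO compound solutions; cells plated 6 h before dosing. Quantitative HTS format.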

Measured: Potency

CCCCC(CC)COC(=O)c1ccccc1C(=O)OCC(CC)CCCC (configuration not stated)
inactive: [1] | [2] | [3] | [4] | [5] | [6] | [7] | [8] | [9] | [10] | [11]

CSC1=N[C@@](C)(c2ccccc2)C(=O)N1Nc1ccccc1
inactive: [1] | [2] | [4] | [5] | [13] | [6] | [7] | [11]
active: [12] 10.9 µM

S=C=NCCc1ccccc1
inactive: [1] | [2] | [4] | [6] | [7] | [14]

CCCCCCCc1ccc(O)cc1
inactive: [1] | [2] | [12] | [7] | [14]
active: [4] 54.9 µM | [8] 8.63 µM

Cc1nn(-c2cc(NS(C)(=O)=O)c(Cl)cc2Cl)c(=O)n1C(F)F
inactive: [15] | [1] | [16] | [3] | [12] | [4] | [5] | [13] | [6] | [7] | [11]

BrCCCBr
not listed: [2] | [9] | [10] | [11] | [17] | [18] | [19] | [20]
inactive: all other assays above

Brc1cccc(-c2ccccc2)c1
inactive: [1] | [16] | [3] | [12] | [4] | [5] | [6] | [14] | [8]

CCCCC/C=C\C/C=C\C/C=C\C/C=C\CCCC(=O)NCC(=O)O
inactive: [1] | [2] | [3] | [12] | [13] | [7] | [14] | [8] | [11]

BrCC(Br)(Br)Br
inactive: [15] | [1] | [16] | [12] | [4] | [5] | [13] | [7] | [14]
active: [3] 50.3 µM

O=C1C[C@@H]2OCC=C3CN4CC[C@]56c7ccccc7N1[C@H]5[C@H]2[C@H]3C[C@H]46
inactive: [15] | [1] | [16] | [3] | [12] | [4] | [5] | [6] | [7] | [8]

COP(=S)(OC)Oc1ccc([N+](=O)[O-])c(C)c1
inactive: [1] | [16] | [3] | [12] | [4] | [5] | [13] | [7]

Nc1c(Cl)c(Cl)c(Cl)c(Cl)c1Cl
not listed: [4] | [5] | [13] | [16] | [17] | [18] | [19] | [20]
inactive: all other assays above

COP(=O)(OC)Oc1ccc([N+](=O)[O-])cc1
inactive: [1] | [16] | [3] | [12] | [4] | [5] | [7] | [14] | [8]

O=C1C2(Cl)C3(Cl)C4(Cl)C(Cl)(Cl)C5(Cl)C3(Cl)C1(Cl)C5(Cl)C24Cl (configuration not stated)
active: [15] 48.2 µM and 46.9 µM | [1] 52.6 µM | [16] 48.2 µM | [3] 21.3 µM and 46.5 µM | [12] 12 µM and 29.3 µM | [4] 30.4 µM | [7] 47.8 µM | [14] 21.3 µM and 29.3 µM | [11] 53.6 µM and 58.5 µM

O=S1OCC2C(CO1)C1(Cl)C(Cl)=C(Cl)C2(Cl)C1(Cl)Cl (configuration not stated)
active: [1] 55 µM | [16] 55 µM | [3] 54.5 µM | [12] 43.3 µM and 61.1 µM | [4] 38.9 µM and 48.9 µM | [6] 48.9 µM | [7] 54.5 µM | [14] 48.6 µM and 54.4 µM | [11] 54.5 µM

CCC[CH2][Sn]([CH2]CCC)([CH2]CCC)[O][Sn]([CH2]CCC)([CH2]CCC)[CH2]CCC
active: [15] 0.852 µM | [1] 0.24 µM | [16] 0.269 µM | [3] 0.336 µM | [12] 0.168 µM | [4] 0.537 µM | [7] 1.5 µM

O=[N+]([O-])c1cc(C(F)(F)F)c(Cl)c([N+](=O)[O-])c1Nc1ncc(C(F)(F)F)cc1Cl
active: [15] 6.92 µM | [1] 11 µM | [16] 12.3 µM | [3] 4.86 µM | [12] 1.37 µM | [4] 11 µM | [6] 7.76 µM | [7] 54.5 µM | [14] 30.6 µM | [11] 27.3 µM

C=C(C)C(=O)[O][Sn]([CH2]CCC)([CH2]CCC)[CH2]CCC
active: [15] 1.95 µM | [1] 0.436 µM | [16] 0.692 µM | [3] 1.37 µM | [12] 0.306 µM | [4] 0.977 µM | [6] 1.1 µM | [7] 7.7 µM | [14] 2.73 µM | [11] 1.72 µM

C=CC(=O)[O][Sn]([CH2]CCC)([CH2]CCC)[CH2]CCC
active: [1] 0.977 µM | [16] 0.977 µM | [3] 1.09 µM | [12] 0.611 µM | [4] 2.45 µM | [6] 1.38 µM | [7] 6.11 µM | [14] 0.864 µM

CC[C@H](C)[C@H]1O[C@]2(C=C[C@@H]1C)C[C@@H]1C[C@@H](C/C=C(\C)[C@@H](O[C@H]3C[C@H](OC)[C@@H](O[C@H]4C[C@H](OC)[C@@H](NC)[C@H](C)O4)[C@H](C)O3)[C@@H](C)/C=C/C=C3\CO[C@@H]4[C@H](O)C(C)=C[C@@H](C(=O)O1)[C@]34O)O2
active: [15] 4.36 µM | [1] 34.7 µM | [16] 19.5 µM | [3] 13.7 µM | [12] 3.86 µM | [4] 13.8 µM | [6] 4.36 µM | [7] 13.7 µM | [11] 8.63 µM

Fc1ccc(C(OCCN2CCN(CCCc3ccccc3)CC2)c2ccc(F)cc2)cc1
active: [1] 23.9 µM | [16] 26.8 µM | [3] 29.8 µM | [12] 13.3 µM | [4] 21.3 µM | [6] 16.9 µM | [17] 9.08 µM | [19] 12.8 µM | [10] 22.8 µM | [11] 26.6 µM
inactive: [18] | [20]
